# Assay results taken from article PMC5540273 (PLoS ONE, 2017).
# Columns and labels:
# Conditions in all cases: concentration: 1 μM,replicates: in singlicate; n = 1
# CAMK1 = tested on: CAMK1
# CAMK2A = tested on: CAMK2A
# CAMK2B = tested on: CAMK2B
# CAMK2D = tested on: CAMK2D
# CAMK2G = tested on: CAMK2G
# CAMK4 = tested on: CAMK4
# CAMKK1 = tested on: CAMKK1
# CAMKK2 = tested on: CAMKK2
# CASK = tested on: CASK
# CDC2L1 = tested on: T1, CDC2L1
# T1 construct: gene CDK11B
# 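Further: KINOMEscan kinase panel screen.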
SMILES,%Inh (CAMK1),%Inh (CAMK2A),%Inh (CAMK2B),%Inh (CAMK2D),%Inh (CAMK2G),%Inh (CAMK4),%Inh (CAMKK1),%Inh (CAMKK2),%Inh (CASK),%Inh (CDC2L1)
C=CC(=O)Nc1cc2c(Nc3ccc(F)c(Cl)c3)ncnc2cc1OCCCN1CCOCC1 [GW781483],14%,0%,0%,0%,15%,0%,6%,14%,0%,0%
C[C@@H](Oc1cc(-c2cnn(C3CCNCC3)c2)cnc1N)c1c(Cl)ccc(F)c1Cl,0%,12%,2%,16%,20%,0%,24%,24%,,59%
COc1ccc(C[C@@H](CN)NC(=O)c2cc(Br)c(-c3ccnc4[nH]ccc34)s2)cc1.Cl.Cl [GSK1389063],23%,7%,0%,26%,19%,13%,66%,64%,34%,0%
C[C@H]1Oc2cc(cnc2N)-c2c(nn(C)c2C#N)CN(C)C(=O)c2ccc(F)cc21,29%,5%,2%,0%,3%,67%,49%,61%,5%,0%
CNC(=O)c1ccccc1Sc1ccc2c(/C=C/c3ccccn3)n[nH]c2c1,9%,26%,24%,3%,12%,0%,16%,,36%,0%
Cc1cc2cn[nH]c2cc1-c1cccc2c(N)c(C(N)=O)nnc12,47%,0%,5%,8%,15%,27%,29%,7%,23%,2%
Cc1ccc2c(-c3ccncc3)c(-c3ccc(F)cc3)nn2c1.Cl [GW461484],0%,0%,0%,0%,16%,0%,8%,11%,1%,0%
C[C@@H]1CCN(C(=O)CC#N)C[C@@H]1N(C)c1ncnc2[nH]ccc12,21%,0%,,0%,0%,0%,0%,0%,0%,2%
CN(C)CCOc1ccc(-c2cc(-c3c[nH]nc3-c3ccccn3)ccn2)cc1 [GW835314],12%,0%,0%,24%,0%,0%,25%,2%,29%,2%
CC(C)Nc1cc(-c2ccc3c(N)n[nH]c3c2)nc(N)n1 [GSK2221681],24%,0%,0%,0%,27%,0%,0%,5%,13%,0%
Cl.Cl.NC[C@H](CC1CCCCC1)NC(=O)c1cc(Br)c(-c2ccnc3[nH]ccc23)s1 [GSK1581427],13%,0%,0%,4%,34%,0%,0%,20%,53%,0%
CCN(CC)CCCCNc1ncc2cc(-c3c(Cl)cccc3Cl)c(NC(=O)NC(C)(C)C)nc2n1,9%,0%,0%,9%,20%,20%,15%,23%,0%,0%
NC(=O)c1cc(-c2ccccc2)cc2c(C3CCNCC3)c[nH]c12 [GSK301362],30%,0%,0%,23%,19%,0%,0%,4%,18%,0%
Cl.Cl.Nc1nc(-c2ccc3c(N)n[nH]c3c2)cc(N2CCCC(NC(=O)c3ccccc3)C2)n1 (centres unmarked) [GSK2286775],18%,0%,0%,11%,19%,0%,18%,14%,16%,0%
Cc1n[nH]c2ccc(-c3cc(OC[C@@H](N)Cc4ccccc4)cnc3-c3ccoc3)cc12.O=C(O)C(F)(F)F.O=C(O)C(F)(F)F [GSK507358],15%,0%,0%,28%,31%,0%,21%,32%,3%,0%
Cc1cc(C(=O)Nc2ccc(Oc3ccc4nc(NC(=O)C5CC5)cn4n3)cc2)nn1-c1ccccc1,10%,0%,0%,12%,0%,16%,22%,16%,0%,18%
CCn1c(-c2nonc2N)nc2c(C#CC(C)(C)O)nc(OCCN)cc21.Cl.Cl [GSK902056],0%,0%,0%,0%,10%,0%,11%,0%,31%,0%
Nc1nc(Nc2ccccc2)cc(-c2ccc3c(N)n[nH]c3c2)n1 [GSK2225749],3%,0%,0%,0%,0%,0%,0%,0%,0%,0%
O=C(NCCNc1ccnc(NCc2ccc(F)cc2)n1)c1cc2ccccc2s1 [GSK1379944],0%,0%,0%,1%,3%,0%,6%,0%,82%,0%
O=C(NCCCN1CCOC1=O)c1cnc(NCc2cc(Cl)ccc2Cl)nc1NC1CCCC1,33%,0%,2%,4%,6%,10%,4%,6%,,1%
CCN(CC)CCOc1ccc(Nc2ncc3cc(-c4c(Cl)cccc4Cl)c(=O)n(C)c3n2)cc1 [SB-601273],51%,4%,0%,5%,29%,0%,20%,22%,22%,18%
Cl.Cl.NC[C@H](Cc1ccc(C(F)(F)F)cc1)NC(=O)c1cc(Br)c(-c2ccnc3[nH]ccc23)s1 [GSK1487252],22%,0%,0%,7%,17%,0%,21%,37%,30%,0%
Cc1ccc(-n2nc(C(C)(C)C)cc2NC(=O)Nc2ccc(OCCN3CCOCC3)c3ccccc23)cc1 [GW839464],4%,13%,13%,11%,3%,16%,12%,0%,14%,0%
Cl.Oc1cc(-c2nc(-c3ccccc3)[nH]c2-c2ccncc2)ccc1Cl [SB-386023],0%,0%,0%,0%,0%,0%,0%,4%,10%,0%
Cc1occc1-c1nc(N)c(OC[C@@H](N)Cc2c[nH]c3ccccc23)cc1-c1cc2c(C)n[nH]c2cn1 [GSK1660450],23%,46%,47%,44%,48%,0%,60%,77%,15%,0%
CC(C)N1C(=O)Cc2cc(Nc3ncc(C(F)(F)F)c(NCc4cccc(S(C)(=O)=O)c4)n3)ccc21,0%,22%,14%,5%,0%,0%,2%,23%,0%,0%
CN(C)CC(O)COc1ccc(Nc2nccc(-c3cnn4nc(N5CCOCC5)ccc34)n2)cc1 (centres unmarked) [GW767488],31%,25%,25%,32%,46%,0%,62%,51%,19%,20%
